Reference: PubChem BioAssay (Tox21)
Where “and” joins values, the source holds several entries; their conditions need not be identical. Equal values may be shown once. Records with an inconclusive call do not appear. A structure can be active in one record and inactive in another. Calls of active or inactive are those of the source. Unless noted, calls follow the shape of the full dose curve.

Legend:
[1] = Nuclear factor erythroid 2-related factor 2/antioxidant responsive element (Nrf2/ARE) small molecule agonists: qHTS cell viability counter screen in human keratinocytes (AID 1919968; active = well fitted cell-killing curve with a large enough effect in the repeat runs; also: nearly all actives have a fitted effect of over 55% in size; also: potency is read from the fitted curve at half-maximal effect)
Summary of the method: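 Fluorescence read-out from CellTiter-Fluor after 1 h at 37 C. Wells held HaCaT-derived ARE-luciferase reporter cells (1,500/well) treated 23 h with DMSO-dissolved compounds. Run in the same wells as the luciferase agonist read.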

[2] = Nuclear factor erythroid 2-related factor 2/antioxidant responsive element (Nrf2/ARE) small molecule agonists: luciferase reporter gene qHTS assay in human keratinocytes (AID 1919969); also: nearly all actives have a fitted effect of over 35% in size; also: potency is read from the fitted curve at half-maximal effect
[3] = target: Gonadotropin-releasing hormone receptor (Homo sapiens) (UniProt P30968); test: Human gonadotropin-releasing hormone receptor (GnRHR) small molecule agonists, calcium flux assay in GnRHR-HEK293 cells (AID 1920063); also: nearly all actives have a fitted effect of over 35% in size
Sequence of Gonadotropin-releasing hormone receptor (Homo sapiens) (P30968 whole entry, looked up): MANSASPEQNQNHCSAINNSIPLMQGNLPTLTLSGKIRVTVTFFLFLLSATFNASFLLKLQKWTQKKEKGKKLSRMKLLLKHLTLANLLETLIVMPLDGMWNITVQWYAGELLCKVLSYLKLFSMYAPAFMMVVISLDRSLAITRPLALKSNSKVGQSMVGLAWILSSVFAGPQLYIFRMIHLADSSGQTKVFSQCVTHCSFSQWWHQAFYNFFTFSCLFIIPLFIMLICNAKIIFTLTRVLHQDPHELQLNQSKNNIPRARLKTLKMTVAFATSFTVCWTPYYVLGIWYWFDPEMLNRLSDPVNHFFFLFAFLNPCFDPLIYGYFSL
Summary of the method: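 Calcium-dye fluorescence, Ex/Em=480/540, recorded every 1 sec over 3 min after compound addition to GnRHR-HEK293 cells. Cells had been seeded 18 hours earlier and dye-loaded for 1 hour at 37 C. Fifteen concentrations, triplicates.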

[4] = G protein-coupled receptor (GPCR) small molecule agonists, calcium flux assay: HEK293 wild type cell line counter screen (AID 1920065)
Summary of the method: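 Agonist mode; 18 h seeding at 37 C, 1 h dye load at 37 C; compounds pinned from DMSO, ATP as positive control; kinetic fluorescence 480/540 nm, 3 min, 1 s reads; 15 concentrations, triplicate.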

[5] = p53 small molecule agonists, cell-based qHTS assay with human liver microsomes (AID 1963577);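 also: p53 response element beta-lactamase reporter cells with liver microsomes plus NADPH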
Summary of the method: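 With metabolic activation: human liver microsomes (0.5 mg/mL final) plus NADPH (0.5 mg/mL final) added alongside compounds to p53RE-bla cells; 16 h 37 C exposure; beta-lactamase read by LiveBLAzer fluorescence.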

[6] = p53 small molecule agonists, cell-based qHTS assay with rat liver microsomes (AID 1963578)
Summary of the method: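 Metabolic activation by rat liver microsomes and NADPH, each 0.5 mg/mL final, added right after compounds to p53RE-bla reporter cells (4,000/well, plated 5 h earlier). 16 h at 37 C, then LiveBLAzer substrate for 2 h at room temperature in the dark; fluorescence read-out.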

[7] = p53 small molecule agonists, cell-based qHTS assay with human liver microsomes: qHTS cell viability counter screen (AID 1963579); also: nearly all actives have a fitted effect of over 45% in size
Summary of the method: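 Metabolic activation used human liver microsomes and NADPH, both 0.5 mg/mL final, over 16 hours at 37 C on p53RE-bla cells (4,000/well). Cytotoxicity measured by CellTiter-Glo luminescence, 30 min at room temperature.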

[8] = p53 small molecule agonists, cell-based qHTS assay with rat liver microsomes: qHTS cell viability counter screen (AID 1963580); also: nearly all actives have a fitted effect of over 45% in size
Summary of the method: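 Luminescent ATP readout (CellTiter-Glo, 30 min at room temperature) reports viability of p53RE-bla HCT-116 cells after 16 h at 37 C with test compounds under metabolic activation by rat liver microsomes and NADPH at 0.5 mg/mL final each.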

[9] = p53 small molecule agonists, cell-based qHTS assay: qHTS cell viability counter screen (AID 1963581); also: nearly all actives have a fitted effect of over 45% in size
Summary of the method: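 Cytotoxicity read-out: ATP-based luminescence (CellTiter-Glo, 30 min RT) measured in the same wells as the p53 reporter assay, HCT-116 p53RE-bla cells, 16 h compound exposure at 37 C.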

[10] = p53 small molecule agonists, cell-based qHTS assay (AID 1963582; active = well fitted activation curve with a large enough effect in the signal ratio in the repeat runs, not every such curve was filed as active; the % refers to the signal ratio)
Summary of the method: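 Fluorescence intensity read-out of a beta-lactamase reporter under a p53 response element. Cells were exposed to DMSO-dissolved compounds for 16 h at 37 C, then developed with FRET substrate for 2 h at RT.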

[11] = target: 5-hydroxytryptamine receptor 2A (Homo sapiens) (UniProt P28223); test: 5-hydroxytryptamine receptor 2A (HTR2A) small molecule antagonists, cell-based qHTS assay (AID 1963586); also: nearly all actives have a fitted effect of over 45% in size
Sequence of 5-hydroxytryptamine receptor 2A (Homo sapiens) (P28223 whole entry, looked up): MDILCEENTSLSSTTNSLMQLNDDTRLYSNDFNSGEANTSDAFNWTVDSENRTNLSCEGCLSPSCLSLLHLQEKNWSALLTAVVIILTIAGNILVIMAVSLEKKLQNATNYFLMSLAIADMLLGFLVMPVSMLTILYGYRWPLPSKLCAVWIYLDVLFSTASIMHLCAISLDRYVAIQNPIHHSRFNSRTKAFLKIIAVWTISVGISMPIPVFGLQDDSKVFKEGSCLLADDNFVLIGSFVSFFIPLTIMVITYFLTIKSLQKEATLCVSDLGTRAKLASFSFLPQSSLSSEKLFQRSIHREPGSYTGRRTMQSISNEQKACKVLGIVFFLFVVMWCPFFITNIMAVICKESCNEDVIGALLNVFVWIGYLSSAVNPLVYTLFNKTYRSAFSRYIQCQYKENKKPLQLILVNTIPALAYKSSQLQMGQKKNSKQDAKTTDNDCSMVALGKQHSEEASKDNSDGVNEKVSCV
Summary of the method: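 CHO cells stably expressing human HTR2A were plated for 18 h at 37 C, then loaded with calcium dye for 1 h. Compounds were preincubated 5 min at room temperature before DOI (4 nM solution) was added. Kinetic fluorescence was read for 3 min.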

[12] = target: 5-hydroxytryptamine receptor 2A (Homo sapiens) (UniProt P28223); test: 5-hydroxytryptamine receptor 2A (HTR2A) small molecule agonists, cell-based qHTS assay (AID 1963587); also: nearly all actives have a fitted effect of over 30% in size
Summary of the method: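 HTR2A-CHO cells, plated 18 h at 37 C/5% CO2, dye-loaded 1 h at 37 C; compounds in DMSO added by pin tool (agonist mode). Intracellular calcium flux read as kinetic fluorescence on FDSS over 2 min at 1 s intervals.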

[13] = target: Muscarinic acetylcholine receptor M1 (Homo sapiens) (UniProt P11229); test: Cholinergic receptor muscarinic 1 (CHRM1) small molecule antagonists, cell-based qHTS assay (AID 1963588); also: nearly all actives have a fitted effect of over 40% in size; also: potency is read from the fitted curve at half-maximal effect
Sequence of Muscarinic acetylcholine receptor M1 (Homo sapiens) (P11229 whole entry, looked up): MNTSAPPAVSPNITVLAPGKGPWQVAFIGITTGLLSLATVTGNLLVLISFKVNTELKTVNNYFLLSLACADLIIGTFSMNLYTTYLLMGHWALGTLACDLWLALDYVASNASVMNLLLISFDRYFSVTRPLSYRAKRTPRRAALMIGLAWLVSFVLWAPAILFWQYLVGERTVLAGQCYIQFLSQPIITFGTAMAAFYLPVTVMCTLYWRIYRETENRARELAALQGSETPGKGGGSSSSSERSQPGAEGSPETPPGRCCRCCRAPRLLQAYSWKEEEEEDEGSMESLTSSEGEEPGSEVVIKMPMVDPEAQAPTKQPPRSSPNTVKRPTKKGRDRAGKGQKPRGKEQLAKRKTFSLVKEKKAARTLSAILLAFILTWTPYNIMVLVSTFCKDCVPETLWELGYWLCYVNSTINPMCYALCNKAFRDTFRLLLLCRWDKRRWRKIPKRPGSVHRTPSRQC
Summary of the method: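 Compounds were tested at 15 concentrations in three independent runs. Dye-loaded CHRM1-CHO cells were exposed 5 min at room temperature before stimulation by acetylcholine added at 50nM. Intracellular calcium was read kinetically on FDSS for 3 min.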

[14] = target: Muscarinic acetylcholine receptor M1 (Homo sapiens) (UniProt P11229); test: Cholinergic receptor muscarinic 1 (CHRM1) small molecule agonists, cell-based qHTS assay (AID 1963589); also: nearly all actives have a fitted effect of over 35% in size
Summary of the method: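 Calcium flux read-out: kinetic fluorescence at 1 sec intervals after pin-tool compound addition to dye-loaded CHRM1-CHO cells (human M1). Agonist mode; 15 concentrations tested in triplicate independent runs.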

[15] = cAMP Responsive Elements (CRE) small molecule agonists, cell-based qHTS assay (AID 1963590)
Summary of the method: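 Beta-lactamase reporter readout: LiveBLAzer B/G FRET substrate, 2 h at room temperature, added after 3 h compound treatment of CRE-bla HEK 293T cells at 37 C/5% CO2.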

[16] = cAMP Responsive Elements (CRE) small molecule antagonists, cell-based qHTS assay (AID 1963591; active = well fitted inhibition curve with a large enough effect in the signal ratio in the repeat runs, not every such curve was filed as active; the % refers to the signal ratio)
Summary of the method: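 HEK293T CRE-bla; 18 h preincubation; compound pin-transfer; NKH477 0.25 uM final, 3 h, 37 C; LiveBLAzer FRET substrate 2 h RT.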

[17] = target: Beta-2 adrenergic receptor (Homo sapiens) (UniProt P07550); test: Adrenergic beta2 receptor (ADRB2) small molecule antagonists, cell-based qHTS assay (AID 1963592); also: series mostly up to about 92 µM; nearly all actives have a fitted effect of over 50% in size
Sequence of Beta-2 adrenergic receptor (Homo sapiens) (P07550 whole entry, looked up): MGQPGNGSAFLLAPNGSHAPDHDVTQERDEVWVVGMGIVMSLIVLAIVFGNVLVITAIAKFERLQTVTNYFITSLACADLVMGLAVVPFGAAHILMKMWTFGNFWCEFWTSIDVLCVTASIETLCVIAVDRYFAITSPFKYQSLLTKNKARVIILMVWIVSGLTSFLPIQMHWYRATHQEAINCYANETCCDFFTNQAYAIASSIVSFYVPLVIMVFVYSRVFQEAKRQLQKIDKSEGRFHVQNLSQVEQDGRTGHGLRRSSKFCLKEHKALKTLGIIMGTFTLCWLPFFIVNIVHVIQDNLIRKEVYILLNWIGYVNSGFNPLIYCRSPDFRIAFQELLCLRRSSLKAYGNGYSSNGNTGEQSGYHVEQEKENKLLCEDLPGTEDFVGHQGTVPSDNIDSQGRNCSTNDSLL
Summary of the method: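 Assay format: CHO-ADRB2 cells, 18-20hr seeding at 37C/5% CO2, then compound plus 1nM isoproterenol agonist mix for 0.5hr RT. Homogeneous time-resolved fluorescence cAMP detection after 1hr, expressed as 665/615 nm ratio.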

[18] = target: Beta-2 adrenergic receptor (Homo sapiens) (UniProt P07550); test: Adrenergic beta2 receptor (ADRB2) small molecule agonists, cell-based qHTS assay (AID 1963593);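 also: CHO cells stably overexpressing human ADRB2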
Summary of the method: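 CHO cells stably over-expressing ADRB2 were plated overnight at 37C, then dosed with compounds plus a stimulation mix containing 100uM IBMX and 25uM Ro-20-1724 for 0.5hr at room temperature. cAMP was measured by HTRF competition, 1hr.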

[19] = target: D(2) dopamine receptor (Homo sapiens) (UniProt P14416); test: Dopamine D2 receptor (DRD2) small molecule agonists, cell-based qHTS assay (AID 1963594); also: nearly all actives have a fitted effect of over 35% in size
Sequence of D(2) dopamine receptor (Homo sapiens) (P14416 whole entry, looked up): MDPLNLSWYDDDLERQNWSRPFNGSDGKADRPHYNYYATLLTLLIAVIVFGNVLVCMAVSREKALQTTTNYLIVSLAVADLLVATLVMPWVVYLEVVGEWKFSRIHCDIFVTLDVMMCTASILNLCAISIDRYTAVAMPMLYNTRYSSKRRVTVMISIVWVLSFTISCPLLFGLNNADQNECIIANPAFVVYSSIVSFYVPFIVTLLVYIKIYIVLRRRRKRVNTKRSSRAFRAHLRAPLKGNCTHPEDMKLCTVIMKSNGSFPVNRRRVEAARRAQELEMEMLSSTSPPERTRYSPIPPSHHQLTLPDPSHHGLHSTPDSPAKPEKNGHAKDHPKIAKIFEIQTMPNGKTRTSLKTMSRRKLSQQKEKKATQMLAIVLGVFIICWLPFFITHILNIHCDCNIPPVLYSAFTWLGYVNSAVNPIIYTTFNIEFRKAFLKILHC
Summary of the method: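 HEK293 cells stably expressing DRD2 were cultured 24 h at 37 C, then given Ro20-1724 (0.1 mM final) and compounds for 10 min at room temperature. NKH477 (200nM) was then added for 30 min. cAMP was read by HTRF.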

[20] = target: D(2) dopamine receptor (Homo sapiens) (UniProt P14416); test: Dopamine D2 receptor (DRD2) small molecule antagonists, cell-based qHTS assay (AID 1963595; active = well fitted inhibition curve with a large enough effect in the signal ratio in the repeat runs, with a control signal flat; the % refers to the signal ratio)
Summary of the method: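 Antagonist mode in DRD2-HEK293 cells: after compound addition with 0.1 mM Ro20-1724, cells received quinpirole (12 nM) and NKH477 (200 nM) for 30 min at room temperature; HTRF cAMP read after 1 h detection.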

Measured: Potency

Nc1ccc(Cl)c(Cl)c1
inactive: all assays above

Clc1ccc(C(c2ccc(Cl)cc2)C(Cl)(Cl)Cl)cc1
active: [1] 38.8 µM
inactive: all other assays above

O=[N+]([O-])O[C@H]1CO[C@H]2[C@@H]1OC[C@H]2O[N+](=O)[O-]
not listed: [13] | [19] | [20]
inactive: all other assays above

CC(C)(C)C(=O)Cl
not listed: [4] | [5] | [17] | [18]
inactive: all other assays above

CC(C)C(C)(N)C#N (stereo unspecified)
not listed: [18]
inactive: all other assays above

CC(C)(OOC(C)(C)c1ccccc1)c1ccccc1
active: [2] 21.7 µM
not listed: [16]
inactive: all other assays above

[O]=[Cr][O][Cr]=[O]
not listed: [17] | [18]
inactive: all other assays above

O=C=NC1CCCCC1
not listed: [18]
inactive: all other assays above

Clc1ccc(C(c2ccccc2Cl)C(Cl)(Cl)Cl)cc1 (stereo unspecified)
active: [1] 43.5 µM
not listed: [8] | [10] | [15] | [17] | [18]
inactive: all other assays above

COC(=O)c1sccc1S(=O)(=O)NC(=O)Nc1nc(C)nc(OC)n1
not listed: [6] | [7] | [16]
inactive: all other assays above

C=C(C)[C@@H]1CC=C(C=O)CC1
not listed: [8] | [12]
inactive: all other assays above

C=CCOC(Cn1ccnc1)c1ccc(Cl)cc1Cl (stereo unspecified)
active: [1] 43.3 µM and 18.8 µM | [2] 15.4 µM and 24.3 µM and 8.41 µM | [13] 5.96 µM and 18.8 µM
not listed: [11] | [12] | [17]
inactive: all other assays above

Cc1ccc(CCl)cc1
not listed: [3]
inactive: all other assays above

CCc1cnc(C2=NC(C)(C(C)C)C(=O)N2)c(C(=O)O)c1 (stereo unspecified)
not listed: [5] | [6] | [10]
inactive: all other assays above

O=S(=O)(Oc1ccc(Cl)cc1)c1ccc(Cl)cc1
27.7 µM (active) and inactive: [2]
not listed: [5] | [6] | [10] | [13] | [17]
inactive: all other assays above
